According to PubChem BioAssay (NCATS):
Records with an inconclusive call do not appear. Calls of active or inactive are those of the source. Unless noted, the call rests on the fitted dose curve; in most records, active means well fitted curve in either direction with a large enough effect (not every such curve was filed as active); inconclusive means small, poorly fitted or top-dose-only effect, or another doubt; inactive means flat fitted curve, though single readings scatter.

Assays:
[1] = molecular target: Lysosomal acid glucosylceramidase (Homo sapiens) (UniProt P04062); test: Glucocerebrosidase-p2 (AID 348; in the data active means potency below about 10 µM; further: potency means the concentration at half of the fitted maximal effect); conditions: purified GBA, blue fluorogenic substrate, 40 min
How it was run: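 Normal human glucocerebrosidase (0.2 nM) with blue fluorogenic substrate (80 uM final) in citrate/phosphate pH 5.9 with 10mM sodium taurocholate, 0.01% tween-20; 40 min RT, NaOH/glycine stop; fluorescence Ex 365/Em 440; AC50 from a titration from 0.6 nM upwards.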

[2] = AP1 Signaling Pathway (AID 357); conditions: ME-180 AP-1-bla reporter, EGF-induced, beta-lactamase ratio, 5 h; at 7.69 µM (top of the series) unless noted;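 further: ME-180 reporter cells stimulated with EGF at its EC50 level; on the % scale 0 is the no-effect control and ±100 the full control effect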
How it was run: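 Cells are seeded overnight, exposed to compound titrations and an EC50 level of EGF for 5 hours at 37 °C, then loaded with CCF4 dye for 2.5 hours. Beta-lactamase activity under the AP-1 element is read as a blue/green ratio.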

[3] = molecular target: Cytochrome P450 1A2 (Homo sapiens) (UniProt P05177); test: p450-cyp1a2 (AID 410; calls by dose curve; further: potency means the concentration at half of the fitted maximal effect;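 on activity change, negative = inhibition: -100% = full effect of reference inhibitor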); conditions: recombinant CYP1A2, luciferin-ME demethylation, luminescence; series mostly up to 57 µM
How it was run: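 Read-out is luminescence from luciferin produced by CYP1A2 demethylation of Luciferin-ME (100uM, at Km). Detection reagent stopped the 60 min NADPH-dependent reaction; signals were normalized to 57 uM furafylline.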

[4] = NFAT Signaling Pathway (AID 444); conditions: Jurkat NFAT-bla M1, carbachol, beta-lactamase ratio, 5 h; at 7.69 µM (top of the series) unless noted;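 further: carbachol stimulus at about its EC50 of 1 µM final; on the % scale 0 is the no-effect control and ±100 the full control effect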
How it was run: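 Jurkat cells carrying an NFAT-driven β-lactamase reporter and co-transfected muscarinic M1 receptor were treated with compound plus carbachol (1 uM final, an EC50 level) for 5 h at 37 °C. CCF4 loading followed for 1 h at RT; 460/530 nm ratio gave %activity.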

[5] = Stat Signaling Pathway (AID 446); conditions: ME-180 (cervical carcinoma) SIE beta-lactamase reporter, IL-6 stimulated, 5 h; at 7.69 µM (top of the series) unless noted;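 further: ME-180 cervical cancer cells given 40 pM IL-6 alongside compound; SIE-controlled beta-lactamase reporter measured as 460/530 nm FRET emission ratio; on the % scale 0 is the no-effect control and ±100 the full control effect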
How it was run: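 Overnight-plated ME-180 cells bearing a STAT Inducible Element beta-lactamase reporter; 5 h co-exposure to compound and 40 pM IL-6; values normalized to 300 pM IL-6 and 125 nM JAK inhibitor controls.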

[6] = molecular target: Mitogen-activated protein kinase 10 (Mus musculus) (UniProt Q61831); test: JNK3 AlphaScreen Assay (AID 530); conditions: JNK3 lysate, c-Jun phosphorylation; series mostly up to 57.1 µM;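 further: kinase came from lysate of stimulated human HepG2 cells; signal reports phosphorylation of biotinylated GST-cJun 1-79 at Ser73 with 10 µM ATP; on the % scale 0 is the no-effect control and ±100 the full control effect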
How it was run: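 Biotinylated GST-cJun(1-79) served as substrate for JNK3 in HepG2 lysates stimulated with IL-1beta and TNF-alpha. ATP was 10 uM final, pH 7.6. Ser73 phosphorylation was quantified by AlphaScreen (680 nm excitation).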

[7] = molecular target: 3',5'-cyclic-AMP phosphodiesterase 4B (Homo sapiens) (UniProt Q07343); test: qHTS Assay for Inhibitors of PDE-IV (AID 607; active means well fitted activation curve with a large enough effect in the main read-out, with a control signal flat, not every such curve was filed as active; further: % of control where 0% means no effect); conditions: HEK293 ACTOne CNG channel cells, membrane potential fluorescence; series mostly up to 22.9 µM
How it was run: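 Live HEK293 cells with a modified cyclic nucleotide-gated (CNG) channel report intracellular cAMP via membrane-potential dye fluorescence (ex 535/em 590 nm). Endogenous PDE-IV was targeted. Compounds were tested at up to 22.9 uM final; RO 20-1724 100 uM served as control.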

[8] = molecular target: Cytochrome P450 3A4 (Homo sapiens) (UniProt P08684); test: qHTS Assay for Activators of Cytochrome P450 3A4 (AID 885; active means well fitted curve in the direction sought with a large enough effect; an effect the other way counts as inactive or inconclusive; further: nearly all actives have a fitted effect of over 65% in size); conditions: recombinant CYP3A4, Luciferin-PPXE luminescence, 60 min; series mostly up to 57.1 µM
How it was run: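 Using 20nM recombinant human CYP3A4 in potassium phosphate (200mM), substrate Luciferin-PPXE at 25uM, luminescent luciferin detection followed a 60-min RT NADPH reaction; data scaled to 57 uM ketoconazole.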

[9] = qHTS Assay for Lipid Storage Modulators (AID 1519; calls by dose curve); conditions: Drosophila S3 cells, BODIPY lipid droplet/cell ratio, laser cytometry, cells loaded with oleic acid; for activity change, negative = inhibition: at 57.5 µM (top of the series)
How it was run: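 Cells seeded at 5,000 per well were treated with compounds over a concentration series and loaded with oleic acid (400 uM, as added). Lipid droplet fluorescence (488 nm excitation, 500-530 nm channel) was read by laser-scanning cytometry and normalized to 20 uM Triacsin C.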

[10] = Primary qHTS for small molecule stabilizers of the endoplasmic reticulum resident proteome: Secreted ER Calcium Modulated Protein (SERCaMP) assay (AID 1508630; active means well fitted curve in the direction sought with a large enough effect; an effect the other way counts as inactive or inconclusive; further: on the % scale 0 is the no-effect control and ±100 the full control effect); conditions: SH-SY5Y GLuc-SERCaMP (Gaussia luciferase released on ER calcium loss) secretion, thapsigargin, luminescence; series mostly up to 38.4 µM
How it was run: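 The SH-SY5Y reporter protocol was run at 3 concentrations up to 38.3 uM (primary) or 11 concentrations (follow-up): 16 h compound, 100 nM thapsigargin for 4 h, then extracellular luciferase luminescence.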

[11] = molecular target: Glucocorticoid receptor (Homo sapiens) (UniProt P04150); test: GR-EFC Redistribution (AID 451; calls by dose curve; further: potency means the concentration at half of the fitted maximal effect); conditions: CHO-K1 GR-EFC translocation, beta-gal luminescence, 2 h
How it was run: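 CHO-K1 cells stably expressing nuclear-localized β-gal enzyme acceptor and GR fused C-terminally to the enzyme donor fragment; ligand-driven nuclear translocation restores β-gal by complementation. Compounds titrated up to 46 uM final, 2 h at 37 °C; luminescence read.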

[12] = molecular target: Cytochrome P450 2C19 (Homo sapiens) (UniProt P33261); test: qHTS Assay for Inhibitors and Substrates of Cytochrome P450 2C19 (AID 899; active means well fitted curve in the direction sought with a large enough effect; an effect the other way counts as inactive or inconclusive; further: potency means the concentration at half of the fitted maximal effect; nearly all actives have a fitted effect of over 60% in size); conditions: recombinant CYP2C19, luciferin-H EGE luminescence; series mostly up to 57.1 µM
How it was run: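 NADPH-dependent conversion of Luciferin-H EGE (10uM, at KM) by 5nM enzyme in 50mM KPO4, 60 min at 37C following 10 min compound preincubation. Stopped with luciferin detection buffer; luminescence read after 20 min.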

[13] = molecular target: Cytochrome P450 3A4 (Homo sapiens) (UniProt P08684); test: qHTS Assay for Inhibitors and Substrates of Cytochrome P450 3A4 (AID 884; active means well fitted curve in the direction sought with a large enough effect; an effect the other way counts as inactive or inconclusive; further: nearly all actives have a fitted effect of over 50% in size; further: potency means the concentration at half of the fitted maximal effect); conditions: recombinant CYP3A4, Luciferin-PPXE luminescence; series mostly up to 57.1 µM
How it was run: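 Luminescent readout of luciferin produced by CYP3A4 (20 nM) dealkylation of Luciferin-PPXE, 25 uM (its KM). NADPH-driven reaction ran 60 min at RT after 10 min compound preincubation; data scaled to 57 uM ketoconazole as 100% inhibition.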

[14] = molecular target: Glucocorticoid receptor (Homo sapiens) (UniProt P04150); test: GR-GFP Redistribution (AID 450;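 active means compounds whose dose series gives a full or clear partial fitted curve of increased nuclear translocation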; further: potency means the concentration at half of the fitted maximal effect); conditions: U2OS GR-GFP nuclear translocation, laser cytometry, 2 h
[15] = molecular target: Cytochrome P450 2D6 (Homo sapiens) (UniProt P10635); test: qHTS Assay for Inhibitors and Substrates of Cytochrome P450 2D6 (AID 891; active means well fitted curve in the direction sought with a large enough effect; an effect the other way counts as inactive or inconclusive; further: potency means the concentration at half of the fitted maximal effect; nearly all actives have a fitted effect of over 60% in size); conditions: recombinant CYP2D6, luciferin-ME EGE luminescence; series mostly up to 57.1 µM
How it was run: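 Luminescent read-out of luciferin formed by 5 nM human CYP2D6 demethylating 30 uM Luciferin-ME EGE (Km level) over 60 min at room temperature after NADPH regeneration addition. Data normalized to full inhibition by 1.43 uM quinidine.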

[16] = measured here: cell count channel max response
[17] = measured here: lipid channel max response

Cytochrome P450 3A4 (Homo sapiens), sequence (P08684 whole entry, looked up): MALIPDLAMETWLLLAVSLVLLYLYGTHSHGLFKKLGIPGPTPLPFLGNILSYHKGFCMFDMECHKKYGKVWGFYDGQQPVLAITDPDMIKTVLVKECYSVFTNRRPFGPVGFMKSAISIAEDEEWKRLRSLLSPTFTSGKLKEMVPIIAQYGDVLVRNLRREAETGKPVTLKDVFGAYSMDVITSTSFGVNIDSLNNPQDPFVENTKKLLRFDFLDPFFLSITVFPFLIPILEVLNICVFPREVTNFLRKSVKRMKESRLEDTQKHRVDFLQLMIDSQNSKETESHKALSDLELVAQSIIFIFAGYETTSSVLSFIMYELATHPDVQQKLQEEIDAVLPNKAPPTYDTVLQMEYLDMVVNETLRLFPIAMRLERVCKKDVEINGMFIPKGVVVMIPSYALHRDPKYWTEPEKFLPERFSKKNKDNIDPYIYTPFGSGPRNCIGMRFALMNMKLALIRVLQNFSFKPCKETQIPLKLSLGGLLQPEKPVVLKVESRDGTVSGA
Glucocorticoid receptor (Homo sapiens), sequence (P04150 whole entry, looked up, the tested form may be a part): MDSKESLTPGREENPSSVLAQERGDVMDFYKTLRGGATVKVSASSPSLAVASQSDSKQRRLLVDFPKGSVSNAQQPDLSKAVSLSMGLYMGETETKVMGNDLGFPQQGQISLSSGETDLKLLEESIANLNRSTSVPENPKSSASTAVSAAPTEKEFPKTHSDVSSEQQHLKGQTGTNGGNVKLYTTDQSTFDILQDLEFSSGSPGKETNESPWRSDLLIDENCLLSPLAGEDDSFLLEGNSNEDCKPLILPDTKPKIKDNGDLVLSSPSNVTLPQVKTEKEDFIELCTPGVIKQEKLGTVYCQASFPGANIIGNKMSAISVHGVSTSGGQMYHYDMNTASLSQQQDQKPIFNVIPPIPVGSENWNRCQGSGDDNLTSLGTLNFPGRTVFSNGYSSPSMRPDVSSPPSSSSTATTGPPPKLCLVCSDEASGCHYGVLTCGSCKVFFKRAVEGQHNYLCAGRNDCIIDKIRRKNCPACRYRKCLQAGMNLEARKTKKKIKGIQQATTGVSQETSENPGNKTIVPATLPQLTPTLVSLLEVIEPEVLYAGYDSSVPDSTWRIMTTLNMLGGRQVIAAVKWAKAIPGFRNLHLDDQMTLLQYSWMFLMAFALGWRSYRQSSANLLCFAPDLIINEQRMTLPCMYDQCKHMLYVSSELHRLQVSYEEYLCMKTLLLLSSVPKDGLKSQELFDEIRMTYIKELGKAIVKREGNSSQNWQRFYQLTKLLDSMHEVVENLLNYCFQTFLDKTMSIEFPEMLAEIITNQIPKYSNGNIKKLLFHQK
3',5'-cyclic-AMP phosphodiesterase 4B (Homo sapiens), sequence (Q07343 whole entry, looked up): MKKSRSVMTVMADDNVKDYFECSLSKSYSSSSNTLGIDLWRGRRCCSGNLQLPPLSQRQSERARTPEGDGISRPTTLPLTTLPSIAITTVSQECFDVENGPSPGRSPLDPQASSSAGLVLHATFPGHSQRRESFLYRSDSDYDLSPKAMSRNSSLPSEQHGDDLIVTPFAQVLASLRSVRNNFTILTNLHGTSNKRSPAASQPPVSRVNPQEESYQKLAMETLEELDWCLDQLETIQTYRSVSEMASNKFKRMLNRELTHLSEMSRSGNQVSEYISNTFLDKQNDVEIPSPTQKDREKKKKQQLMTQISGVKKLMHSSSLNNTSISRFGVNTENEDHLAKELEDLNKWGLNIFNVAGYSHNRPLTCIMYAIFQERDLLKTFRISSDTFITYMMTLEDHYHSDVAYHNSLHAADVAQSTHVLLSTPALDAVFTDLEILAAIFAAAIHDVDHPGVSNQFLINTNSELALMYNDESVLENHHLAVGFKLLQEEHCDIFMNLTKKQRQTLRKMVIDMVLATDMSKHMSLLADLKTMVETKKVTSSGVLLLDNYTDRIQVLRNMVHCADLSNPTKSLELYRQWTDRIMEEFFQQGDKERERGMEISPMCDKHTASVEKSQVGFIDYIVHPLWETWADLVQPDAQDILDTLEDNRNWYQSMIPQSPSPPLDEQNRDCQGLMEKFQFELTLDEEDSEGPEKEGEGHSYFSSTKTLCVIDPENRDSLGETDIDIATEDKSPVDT
Cytochrome P450 1A2 (Homo sapiens), sequence (P05177 whole entry, looked up): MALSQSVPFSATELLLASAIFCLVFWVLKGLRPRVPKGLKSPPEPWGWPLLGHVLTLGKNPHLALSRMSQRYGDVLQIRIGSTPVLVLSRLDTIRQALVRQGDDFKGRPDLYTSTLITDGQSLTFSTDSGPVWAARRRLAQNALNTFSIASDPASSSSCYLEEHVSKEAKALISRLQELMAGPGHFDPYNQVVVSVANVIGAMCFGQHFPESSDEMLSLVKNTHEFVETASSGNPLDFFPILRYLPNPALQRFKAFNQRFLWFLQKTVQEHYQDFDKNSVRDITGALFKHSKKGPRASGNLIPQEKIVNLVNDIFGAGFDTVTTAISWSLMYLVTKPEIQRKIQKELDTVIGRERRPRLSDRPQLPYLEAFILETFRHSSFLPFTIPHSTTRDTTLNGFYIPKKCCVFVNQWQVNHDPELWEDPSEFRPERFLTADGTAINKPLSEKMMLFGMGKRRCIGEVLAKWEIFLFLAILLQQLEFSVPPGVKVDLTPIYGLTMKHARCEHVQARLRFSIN
Lysosomal acid glucosylceramidase (Homo sapiens), sequence (P04062 whole entry, looked up): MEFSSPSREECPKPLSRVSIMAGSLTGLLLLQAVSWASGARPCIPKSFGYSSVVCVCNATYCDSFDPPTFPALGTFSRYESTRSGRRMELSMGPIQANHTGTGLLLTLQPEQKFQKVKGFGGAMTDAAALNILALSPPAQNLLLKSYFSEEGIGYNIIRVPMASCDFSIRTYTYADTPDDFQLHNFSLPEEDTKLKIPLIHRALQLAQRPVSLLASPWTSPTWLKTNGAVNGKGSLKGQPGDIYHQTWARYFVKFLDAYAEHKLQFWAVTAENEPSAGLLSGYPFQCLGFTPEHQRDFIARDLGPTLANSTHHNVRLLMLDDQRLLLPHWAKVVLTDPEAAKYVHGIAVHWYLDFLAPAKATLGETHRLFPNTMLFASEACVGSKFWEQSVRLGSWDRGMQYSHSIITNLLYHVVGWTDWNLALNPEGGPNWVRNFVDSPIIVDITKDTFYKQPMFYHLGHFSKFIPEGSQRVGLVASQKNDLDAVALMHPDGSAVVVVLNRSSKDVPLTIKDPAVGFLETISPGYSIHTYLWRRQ
Cytochrome P450 2C19 (Homo sapiens), sequence (P33261 whole entry, looked up): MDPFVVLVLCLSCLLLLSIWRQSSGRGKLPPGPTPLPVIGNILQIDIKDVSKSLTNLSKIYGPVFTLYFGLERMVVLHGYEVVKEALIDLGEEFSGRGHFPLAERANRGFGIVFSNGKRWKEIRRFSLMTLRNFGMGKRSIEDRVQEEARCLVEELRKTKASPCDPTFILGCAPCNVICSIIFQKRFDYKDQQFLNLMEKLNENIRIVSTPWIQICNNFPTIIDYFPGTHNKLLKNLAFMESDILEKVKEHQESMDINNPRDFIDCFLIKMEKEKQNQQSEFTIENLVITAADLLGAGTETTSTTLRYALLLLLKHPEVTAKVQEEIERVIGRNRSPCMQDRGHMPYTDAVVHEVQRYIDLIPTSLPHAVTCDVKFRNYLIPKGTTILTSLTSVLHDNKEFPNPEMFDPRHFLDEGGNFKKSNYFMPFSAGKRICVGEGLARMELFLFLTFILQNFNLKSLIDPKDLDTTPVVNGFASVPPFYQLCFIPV
Cytochrome P450 2D6 (Homo sapiens), sequence (P10635 whole entry, looked up): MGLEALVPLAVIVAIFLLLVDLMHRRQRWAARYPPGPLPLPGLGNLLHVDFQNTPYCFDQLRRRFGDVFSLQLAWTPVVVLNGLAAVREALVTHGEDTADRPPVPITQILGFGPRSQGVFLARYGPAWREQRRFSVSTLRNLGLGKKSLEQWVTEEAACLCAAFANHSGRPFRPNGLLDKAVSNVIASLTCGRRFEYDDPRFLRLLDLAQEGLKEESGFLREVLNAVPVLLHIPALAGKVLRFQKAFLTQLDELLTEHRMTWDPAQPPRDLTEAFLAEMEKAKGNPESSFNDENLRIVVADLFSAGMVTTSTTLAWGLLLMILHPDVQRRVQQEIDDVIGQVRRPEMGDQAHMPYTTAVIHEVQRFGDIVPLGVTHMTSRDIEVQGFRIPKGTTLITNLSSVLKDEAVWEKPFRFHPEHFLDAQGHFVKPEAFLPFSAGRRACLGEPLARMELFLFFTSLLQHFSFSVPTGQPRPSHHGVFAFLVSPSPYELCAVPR

SMILES	Potency [1]	activity change, negative = inhibition [2]	Potency [3]	activity change, negative = inhibition [4]	activity, negative = inhibition [5]	outcome [6]	Potency [7]	Potency [8]	activity change, negative = inhibition [9]	max response [9, 16]	max response [9, 17]	Potency [10]	Potency [11]	Potency [12]	Potency [13]	Potency [14]	Potency [15]
COc1ccc(NC(=O)N2CC[C@@]3(CCCN(C(=O)c4cccn4C)C3)C2)cc1	> 11.4 µM (inactive)	-0.362% (inactive)	inactive	4.79% (inactive)	8.48% (inactive)	inactive	inactive	inactive	2.71% (inactive)	12%	14.4%	inactive	–	–	–	–	–
Cn1cccc1C(=O)N1CCC2(CCCN(c3ccccc3)C2)CC1	> 11.4 µM (inactive)	-3.96% (inactive)	10 µM (active)	5.63% (inactive)	-6.3% (inactive)	–	inactive	inactive	1.89% (inactive)	1.38%	7.11%	inactive	> 46 µM (inactive)	7.94 µM (active)	–	–	–
O=C(c1ccncc1)N1CCC2(CC1)CCN(c1ccccc1)CC2	> 11.4 µM (inactive)	-1.33% (inactive)	inactive	12.8% (inactive)	-1.17% (inactive)	inactive	inactive	–	2.16% (inactive)	0.126%	6.62%	inactive	–	–	–	–	–
O=C(c1cc(C(F)(F)F)cc(C(F)(F)F)c1)N1CCC2(CCN(Cc3nccs3)CC2)CC1	> 11.4 µM (inactive)	-2.3% (inactive)	inactive	-17.7% (inactive)	-29.1% (inactive)	inactive	inactive	–	1.84% (inactive)	16.9%	21.6%	inactive	–	–	inactive	–	–
Cc1ccccc1-c1cncnc1N(C)Cc1ccco1	> 11.4 µM (inactive)	-3.79% (inactive)	15.8 µM (active)	–	11.8% (inactive)	inactive	inactive	inactive	8.25% (inactive)	-7.61%	2.41%	inactive	–	5.01 µM (active)	1.58 µM (active)	> 46 µM (inactive)	–
CS(=O)(=O)N1CCC[C@@]2(CCN(c3ccccc3)C2)C1	> 11.4 µM (inactive)	-11.3% (inactive)	31.6 µM (active)	-3.01% (inactive)	-2.15% (inactive)	inactive	inactive	inactive	-16.2% (inactive)	2%	-14%	inactive	–	3.16 µM (active)	–	–	–
O=C(Nc1ccccc1)N1CC2(CCN(C(=O)c3ccco3)CC2)C1	> 11.4 µM (inactive)	-2% (inactive)	inactive	–	4.13% (inactive)	inactive	inactive	–	5.54% (inactive)	21.9%	27.1%	inactive	> 46 µM (inactive)	–	–	–	–
CS(=O)(=O)N1CCC2(CCN(C(=O)Nc3cccc(C#N)c3)CC2)CC1	> 11.4 µM (inactive)	2.04% (inactive)	inactive	–	-21% (inactive)	inactive	inactive	–	2.84% (inactive)	-15.9%	-10.5%	inactive	> 46 µM (inactive)	–	–	–	–
O=C(c1csnn1)N1CCC2(CC1)CN(Cc1cc(C(F)(F)F)cc(C(F)(F)F)c1)C2	> 11.4 µM (inactive)	15.8% (inactive)	inactive	-21.8% (inactive)	3.59% (inactive)	inactive	inactive	–	-4.63% (inactive)	8.43%	5.85%	inactive	–	–	–	–	–
CS(=O)(=O)N1CCC2(CC1)CN(c1ccncc1)C2	> 11.4 µM (inactive)	-2.13% (inactive)	inactive	-17.7% (inactive)	-0.0709% (inactive)	inactive	inactive	–	4.12% (inactive)	-19.4%	-21.8%	inactive	–	–	–	–	–
COc1ccccc1CN1CCCC2(CCN(S(C)(=O)=O)CC2)C1	> 11.4 µM (inactive)	-4.49% (inactive)	inactive	-28.3% (inactive)	6.82% (inactive)	inactive	inactive	–	2.11% (inactive)	-15.8%	-12.2%	inactive	–	–	–	–	0.0631 µM (active)
CC(=O)N1CCC[C@@]2(CCN(c3ccncc3)C2)C1	> 11.4 µM (inactive)	2.82% (inactive)	inactive	3.22% (inactive)	-0.448% (inactive)	inactive	inactive	inactive	2.25% (inactive)	8.59%	14.8%	inactive	–	–	–	–	–
Cn1cccc1C(=O)N1CCC[C@@]2(CCN(c3ccccc3)C2)C1	> 11.4 µM (inactive)	-3.25% (inactive)	12.6 µM (active)	-15.1% (inactive)	-10.8% (inactive)	–	inactive	inactive	-1.47% (inactive)	15.8%	17.2%	inactive	> 46 µM (inactive)	5.01 µM (active)	–	–	–
COC(=O)N1CCC2(CC1)CN(C(=O)Nc1cccc(C#N)c1)C2	> 11.4 µM (inactive)	2.52% (inactive)	inactive	–	-1.88% (inactive)	inactive	inactive	–	4.73% (inactive)	-0.334%	8.67%	inactive	> 46 µM (inactive)	–	–	–	–
